# Measured values reported in ChEMBL document CHEMBL1961873, “Compounds: GSK PKIS; Assays: Nanosyn kinase panel” (2012).
# What was measured:
# [1] = target: Serine/threonine-protein kinase 26 (Homo sapiens) (UniProt Q9P289); conditions: at 1 µM;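 further: mean inhibition of MST4 kinase activity, reported from the GSK PKIS inhibitor-set screening panel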
# [2] = target: Serine/threonine-protein kinase PAK 1 (Homo sapiens) (UniProt Q13153); conditions: at 0.1 µM
# [3] = target: Serine/threonine-protein kinase PAK 1 (Homo sapiens) (UniProt Q13153); conditions: at 1 µM
# [4] = target: Serine/threonine-protein kinase PAK 2 (Homo sapiens) (UniProt Q13177); conditions: at 0.1 µM
# [5] = target: Serine/threonine-protein kinase PAK 2 (Homo sapiens) (UniProt Q13177); conditions: at 1 µM
# [6] = target: Serine/threonine-protein kinase PAK 3 (Homo sapiens) (UniProt O75914); conditions: at 0.1 µM
# [7] = target: Serine/threonine-protein kinase PAK 3 (Homo sapiens) (UniProt O75914); conditions: at 1 µM
# [8] = target: Serine/threonine-protein kinase PAK 5 (Homo sapiens) (UniProt Q9P286); conditions: at 0.1 µM
# [9] = target: Serine/threonine-protein kinase PAK 5 (Homo sapiens) (UniProt Q9P286); conditions: at 1 µM
# [10] = target: Serine/threonine-protein kinase PAK 6 (Homo sapiens) (UniProt Q9NQU5); conditions: at 0.1 µM
# [11] = target: Serine/threonine-protein kinase PAK 6 (Homo sapiens) (UniProt Q9NQU5); conditions: at 1 µM
# [12] = test system: Tyrosine-protein kinase ABL1 (Homo sapiens), P00519 [E255K]; conditions: at 0.1 µM
# [13] = test system: Tyrosine-protein kinase ABL1 (Homo sapiens), P00519 [E255K]; conditions: at 1 µM
# [14] = test system: Tyrosine-protein kinase ABL1 (Homo sapiens), P00519 [H396P]; conditions: at 0.1 µM
# [15] = test system: Tyrosine-protein kinase ABL1 (Homo sapiens), P00519 [H396P]; conditions: at 1 µM
# [16] = test system: Tyrosine-protein kinase ABL1 (Homo sapiens), P00519 [M351T]; conditions: at 0.1 µM
# [17] = test system: Tyrosine-protein kinase ABL1 (Homo sapiens), P00519 [M351T]; conditions: at 1 µM
# [18] = test system: Tyrosine-protein kinase ABL1 (Homo sapiens), P00519 [Q252H]; conditions: at 0.1 µM
# [19] = test system: Tyrosine-protein kinase ABL1 (Homo sapiens), P00519 [Q252H]; conditions: at 1 µM
# [20] = test system: Tyrosine-protein kinase ABL1 (Homo sapiens), P00519 [T315I]; conditions: at 0.1 µM
# Chain of Serine/threonine-protein kinase 26 (Homo sapiens) (Q9P289 2-416 limits assumed): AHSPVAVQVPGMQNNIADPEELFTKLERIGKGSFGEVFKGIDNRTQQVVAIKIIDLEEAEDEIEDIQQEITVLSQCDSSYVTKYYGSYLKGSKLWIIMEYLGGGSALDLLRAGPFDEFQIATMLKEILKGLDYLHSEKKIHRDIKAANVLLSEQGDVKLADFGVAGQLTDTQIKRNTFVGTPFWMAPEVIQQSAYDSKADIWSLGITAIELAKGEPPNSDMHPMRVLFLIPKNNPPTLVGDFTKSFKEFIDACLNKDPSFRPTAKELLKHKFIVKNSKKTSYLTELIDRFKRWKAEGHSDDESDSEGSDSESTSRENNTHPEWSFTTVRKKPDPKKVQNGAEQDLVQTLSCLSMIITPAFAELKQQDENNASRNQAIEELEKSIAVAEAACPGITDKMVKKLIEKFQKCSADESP
# Chain of Serine/threonine-protein kinase PAK 1 (Homo sapiens) (Q13153 whole entry): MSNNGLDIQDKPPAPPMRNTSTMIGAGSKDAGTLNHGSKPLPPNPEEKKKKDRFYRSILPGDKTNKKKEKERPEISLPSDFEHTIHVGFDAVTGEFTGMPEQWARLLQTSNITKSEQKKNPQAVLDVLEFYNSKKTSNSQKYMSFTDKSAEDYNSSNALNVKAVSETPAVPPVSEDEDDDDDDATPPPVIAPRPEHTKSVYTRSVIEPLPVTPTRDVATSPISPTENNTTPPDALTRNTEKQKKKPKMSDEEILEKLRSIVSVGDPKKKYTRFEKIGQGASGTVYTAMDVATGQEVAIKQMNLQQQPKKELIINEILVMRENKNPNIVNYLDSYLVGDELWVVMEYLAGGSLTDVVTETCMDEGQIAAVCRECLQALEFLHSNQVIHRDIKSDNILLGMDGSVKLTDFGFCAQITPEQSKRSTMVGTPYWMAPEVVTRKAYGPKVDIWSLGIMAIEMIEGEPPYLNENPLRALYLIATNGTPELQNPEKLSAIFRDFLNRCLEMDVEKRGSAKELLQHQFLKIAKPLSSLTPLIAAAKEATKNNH
# Chain of Serine/threonine-protein kinase PAK 5 (Homo sapiens) (Q9P286 whole entry, looked up): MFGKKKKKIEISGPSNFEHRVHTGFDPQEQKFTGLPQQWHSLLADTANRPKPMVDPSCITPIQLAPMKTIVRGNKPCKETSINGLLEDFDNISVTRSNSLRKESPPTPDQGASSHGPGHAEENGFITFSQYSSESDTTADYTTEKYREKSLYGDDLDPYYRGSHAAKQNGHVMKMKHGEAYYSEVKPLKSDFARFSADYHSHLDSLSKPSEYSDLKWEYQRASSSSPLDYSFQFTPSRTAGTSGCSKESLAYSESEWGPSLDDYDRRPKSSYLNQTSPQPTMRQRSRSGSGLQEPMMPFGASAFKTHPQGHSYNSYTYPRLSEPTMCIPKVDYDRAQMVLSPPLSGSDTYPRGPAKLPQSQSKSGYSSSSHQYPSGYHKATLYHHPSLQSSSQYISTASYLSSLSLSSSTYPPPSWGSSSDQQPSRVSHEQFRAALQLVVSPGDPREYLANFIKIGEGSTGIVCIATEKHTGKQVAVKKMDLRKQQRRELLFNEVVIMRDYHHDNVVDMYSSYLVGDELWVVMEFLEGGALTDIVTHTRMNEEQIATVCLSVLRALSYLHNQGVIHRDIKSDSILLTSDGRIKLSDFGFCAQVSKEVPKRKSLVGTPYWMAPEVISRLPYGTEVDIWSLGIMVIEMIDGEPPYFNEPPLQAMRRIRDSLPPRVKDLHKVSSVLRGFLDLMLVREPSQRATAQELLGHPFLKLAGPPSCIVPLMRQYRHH
# Chain of Serine/threonine-protein kinase PAK 6 (Homo sapiens) (Q9NQU5 whole entry, looked up): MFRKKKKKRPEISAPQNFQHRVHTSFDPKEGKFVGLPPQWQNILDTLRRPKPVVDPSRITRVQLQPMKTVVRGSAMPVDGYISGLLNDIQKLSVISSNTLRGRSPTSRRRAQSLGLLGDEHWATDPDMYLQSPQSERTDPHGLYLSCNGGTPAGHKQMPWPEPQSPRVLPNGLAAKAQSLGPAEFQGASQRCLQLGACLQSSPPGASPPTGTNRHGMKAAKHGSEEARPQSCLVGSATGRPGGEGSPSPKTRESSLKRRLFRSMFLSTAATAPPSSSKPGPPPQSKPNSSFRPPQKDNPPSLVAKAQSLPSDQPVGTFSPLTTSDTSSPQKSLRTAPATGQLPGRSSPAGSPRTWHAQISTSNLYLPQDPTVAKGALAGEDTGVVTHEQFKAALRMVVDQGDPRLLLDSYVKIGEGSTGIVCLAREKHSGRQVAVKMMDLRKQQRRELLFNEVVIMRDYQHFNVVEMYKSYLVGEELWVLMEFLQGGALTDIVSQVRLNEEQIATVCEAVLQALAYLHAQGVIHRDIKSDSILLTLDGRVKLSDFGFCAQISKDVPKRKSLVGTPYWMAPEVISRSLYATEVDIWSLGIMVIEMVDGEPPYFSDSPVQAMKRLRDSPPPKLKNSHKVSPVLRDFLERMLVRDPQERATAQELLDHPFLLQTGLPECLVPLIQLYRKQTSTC
# Chain of Serine/threonine-protein kinase PAK 2 (Homo sapiens) (Q13177 whole entry): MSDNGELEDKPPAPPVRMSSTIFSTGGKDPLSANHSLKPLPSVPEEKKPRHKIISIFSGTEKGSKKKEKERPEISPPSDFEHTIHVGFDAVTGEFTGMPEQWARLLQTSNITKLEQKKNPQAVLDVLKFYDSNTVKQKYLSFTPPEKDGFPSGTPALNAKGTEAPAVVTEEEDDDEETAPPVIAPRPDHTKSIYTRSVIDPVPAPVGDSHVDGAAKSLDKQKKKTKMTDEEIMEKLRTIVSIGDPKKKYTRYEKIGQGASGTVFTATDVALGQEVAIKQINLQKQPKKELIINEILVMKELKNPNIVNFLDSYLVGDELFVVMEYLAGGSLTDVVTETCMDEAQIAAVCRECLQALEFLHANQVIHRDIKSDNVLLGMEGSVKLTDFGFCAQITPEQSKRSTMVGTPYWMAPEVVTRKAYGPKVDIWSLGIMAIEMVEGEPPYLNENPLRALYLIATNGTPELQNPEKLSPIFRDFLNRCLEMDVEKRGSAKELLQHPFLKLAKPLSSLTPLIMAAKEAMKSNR
# Chain of Serine/threonine-protein kinase PAK 3 (Homo sapiens) (O75914 whole entry, looked up): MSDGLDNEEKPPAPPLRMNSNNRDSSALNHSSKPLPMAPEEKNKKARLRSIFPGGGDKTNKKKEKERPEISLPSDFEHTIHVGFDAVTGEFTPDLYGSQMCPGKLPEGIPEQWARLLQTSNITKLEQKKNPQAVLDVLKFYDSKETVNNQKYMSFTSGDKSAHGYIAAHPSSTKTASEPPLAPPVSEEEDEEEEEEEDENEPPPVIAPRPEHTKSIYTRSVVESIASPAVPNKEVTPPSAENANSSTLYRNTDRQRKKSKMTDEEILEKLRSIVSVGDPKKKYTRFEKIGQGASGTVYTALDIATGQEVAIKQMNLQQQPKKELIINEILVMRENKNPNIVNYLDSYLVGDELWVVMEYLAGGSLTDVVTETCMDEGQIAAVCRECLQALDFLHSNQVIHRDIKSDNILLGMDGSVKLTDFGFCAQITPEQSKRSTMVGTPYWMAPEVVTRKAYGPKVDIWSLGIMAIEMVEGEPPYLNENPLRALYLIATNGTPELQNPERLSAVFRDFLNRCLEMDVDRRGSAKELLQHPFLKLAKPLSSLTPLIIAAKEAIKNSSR
SMILES,inhibition [1],inhibition [2],inhibition [3],inhibition [4],inhibition [5],inhibition [6],inhibition [7],inhibition [8],inhibition [9],inhibition [10],inhibition [11],inhibition [12],inhibition [13],inhibition [14],inhibition [15],inhibition [16],inhibition [17],inhibition [18],inhibition [19],inhibition [20]
COc1ccc(-c2ccc3c(NC(=O)C4CC4)n[nH]c3n2)cc1,1.05%,2.82%,2.7%,-1.11%,-0.84%,3.36%,3.17%,-5.83%,-4.91%,2.86%,-4.51%,0.71%,9.06%,3.91%,28%,1.26%,27.1%,0.06%,13.6%,2.42%
CCS(=O)(=O)c1ccc(OC)c(Nc2ncc(-c3ccccc3Cl)o2)c1,1.46%,-0.73%,-1.58%,1.78%,0.49%,-0.53%,0.98%,3.82%,17.3%,-6.91%,0.05%,2.3%,16.3%,5.27%,23.2%,5.47%,22%,5.67%,26.3%,3.23%
NC(=O)c1cc(-c2ccc(F)cc2)cc(-c2ccncc2)c1N,-1.28%,5.31%,6.13%,0.6%,1.36%,4.12%,4.25%,-1.26%,1.21%,-6.76%,-7.94%,3.29%,4.43%,3.43%,5.86%,2.81%,2.85%,4.84%,5.67%,3.32%
COc1cc(N2CCN(C(C)C)CC2)ccc1Nc1nc(Nc2ccc(F)cc2C(=O)NC[C@@H](O)CO)c2cc[nH]c2n1,-2.64%,4.77%,11.8%,1.33%,1.54%,4.85%,6.19%,2.5%,-2.48%,5.3%,-2.37%,1.32%,5.35%,2.98%,5.65%,3.03%,5.84%,3.53%,4.72%,2.48%
Fc1ccc(-c2c(-c3ccncc3)nc3n2CCS3)cc1,1.66%,6.15%,-0.03%,-0.52%,0.49%,2.55%,3.16%,1.47%,3.62%,1.52%,-5.03%,1.44%,4.74%,2.06%,3.54%,-0.24%,5.03%,1.69%,4.11%,0.05%
O=C(Nc1n[nH]c2cc(-c3ccccc3)ccc12)C1CC1,-4.03%,7.59%,7.76%,1.44%,2.41%,5.22%,6.01%,0.11%,-0.04%,5.51%,-4.61%,10.5%,46.5%,20.2%,67.5%,19.3%,68.6%,14%,48.4%,36.3%
CN(c1ccc(NC(=O)Nc2c(Cl)cccc2Cl)cc1)c1ccnc(Nc2cccc(CS(C)(=O)=O)c2)n1,-3.71%,-0.06%,2.17%,1.79%,1.61%,1.56%,1.38%,4.31%,11.9%,7.14%,0.99%,8.03%,35.9%,30%,69.3%,46.9%,81.9%,39.3%,72.3%,41.6%
Clc1ccc(CNc2nccc(-c3cnn4ncccc34)n2)cc1,1.18%,-2.27%,-0.13%,0.78%,0.67%,-0.26%,0.29%,8.39%,2.06%,,-0.19%,4.07%,3.72%,4.81%,5.52%,4.62%,3.11%,2.33%,6.07%,0.52%
CCC(=O)Nc1ccc(C)c(-c2ccc(C(=O)NCC3CC3)cc2)c1,-3.71%,3.98%,9.02%,0.42%,0.8%,2.56%,3.37%,-0.07%,-2.96%,-8.71%,-9.47%,2.13%,2.73%,3.96%,4.29%,2.37%,1.29%,3.29%,4.63%,2.76%
O=C(Nc1n[nH]c2nc(-c3ccco3)ccc12)C1CC1,1.1%,0.35%,1.74%,0.42%,-0.03%,0.51%,0.64%,5.55%,3.74%,6.27%,3.45%,2.26%,5.68%,3.89%,10.4%,4.48%,15%,4.58%,9.24%,2.66%
COc1cc(C)c(N(C)C(=O)CN(C)C)cc1Nc1nc(Nc2cccc(F)c2C(N)=O)c2cc[nH]c2n1,-1.63%,1.45%,0.54%,1.63%,0.77%,1.47%,2.79%,1.86%,1.84%,-1.02%,-3.09%,-1.15%,1.77%,1.11%,-0.41%,0.41%,-0.05%,0.29%,0.09%,0.48%
CCN(CC)Cc1ccc(Nc2nccc(-c3cnn4ncccc34)n2)cc1,0.74%,5.45%,9.08%,1.19%,3.41%,4.82%,6%,1.9%,5.43%,,-2.98%,2.66%,22.6%,8.9%,37.5%,4.62%,37.4%,8.65%,43.2%,7.91%
NS(=O)(=O)c1ccc(N/N=C2\C(=O)Nc3ccc(C(=O)NCCCn4ccnc4)cc32)cc1,6.6%,4.13%,11.5%,0.82%,2.78%,4.22%,5.04%,,-1.29%,-2.98%,,5.15%,10.9%,5.17%,14.3%,0.91%,14.2%,5.21%,13.1%,3.66%
O=C1Nc2ccc(I)cc2C1=Cc1cc(Br)c(O)c(Br)c1,8.78%,7.31%,11.5%,1.87%,1.49%,3.52%,5.78%,9.36%,10.2%,,,1.89%,6.01%,4.06%,6.63%,1%,4.74%,3.44%,7.29%,2.84%
Nc1nccc(-c2c(-c3ccc(F)cc3)ncn2C2CCC(O)CC2)n1 (configuration not stated),4.04%,-2.38%,-3.74%,-0.84%,-0.18%,-3.15%,-3.59%,-2.46%,0.21%,4.1%,-1.54%,2.5%,16.9%,3.86%,33.6%,7.44%,36.6%,5.19%,33.9%,6.26%
Fc1ccc(-c2ncn(C3CCNCC3)c2-c2ccnc(Oc3ccc(F)c(F)c3)n2)cc1,5.23%,5.03%,4.33%,0.93%,1.83%,4.91%,5.71%,1.64%,0.29%,,-4.15%,1.96%,1.25%,4%,3.19%,-0.04%,-0.02%,2.26%,2.39%,0.22%
O=C1Nc2ccccc2/C1=C/Nc1ccc(-n2cncn2)cc1,5.15%,6.65%,8.31%,1.82%,2.17%,5.31%,5.49%,,-2.52%,-0.09%,,1.9%,9.03%,2.67%,13.3%,1.55%,14.5%,3.88%,13.4%,3.25%
CCc1nccc2c1nc(-c1nonc1N)n2CC,-1.83%,3.29%,3.71%,0.74%,1.13%,0.51%,1.09%,,,3.51%,-8.78%,-0.36%,0.91%,1.08%,1.44%,-0.68%,3.2%,0.51%,3.64%,-0.7%
NCc1ccc(-n2c(-c3nonc3N)nc3cnccc32)cc1,-0.73%,12%,11.4%,3.24%,4.52%,5.94%,6.83%,,-2.63%,-1.38%,-0.18%,3.58%,2.62%,5.81%,0.32%,3.87%,0.32%,4.57%,1.69%,2.95%
CNC(=O)c1cncc(/C=C/c2c(C)cccc2C)c1,2.22%,0.04%,3.72%,1.52%,-0.05%,-0.14%,0.85%,7.14%,2.41%,,2.54%,8.21%,50.1%,17.2%,61.5%,16.9%,63.8%,14.5%,60.2%,1.83%
COc1cc(Nc2ncc3c(C)nc(-c4cccc(C(F)(F)F)c4)n3n2)cc(OC)c1OC,5.84%,6.01%,8.56%,1.46%,2.81%,3.31%,7.5%,5.75%,15.9%,-0.28%,11.2%,2.21%,7.54%,5.06%,12.7%,1.36%,10.8%,4.02%,13.4%,3.13%
O=C(Nc1n[nH]c2nc(-c3ccc(O)cc3)c(Br)cc12)C1CC1,35%,7.71%,8.21%,2.36%,3.87%,,6.07%,1.12%,8.52%,-0.4%,8.5%,21%,66.4%,38.5%,81%,37.4%,81%,37.5%,82.4%,43.5%
Cc1nnc(-c2ccc(C)c(-c3ccc(C(=O)NCc4ccc(Cl)cc4)cc3)c2)o1,0.59%,7.92%,6.11%,1.55%,1.24%,4.16%,4.01%,,-2.54%,-4.24%,,2.64%,6.05%,3.3%,11.6%,-1.14%,1.63%,2.54%,4.45%,2.23%
O=C(Nc1n[nH]c2cc(-c3cc(F)ccc3F)ccc12)C1CC1,-1.14%,5.03%,5.57%,0.42%,2.22%,2.86%,2.97%,3.42%,-2.05%,2.84%,-0.43%,8.07%,31.4%,13.8%,52.2%,13%,53.8%,8.73%,35.5%,23.3%
Cc1ccc(C(=O)NC(C)C)cc1-c1ccc(C(=O)NCC2CC2)cc1,1.12%,-1.5%,-0.84%,-1.39%,-3.39%,-3.81%,-3.2%,-4.56%,-2.22%,,,-0.92%,-0.81%,-1.54%,-1.16%,-0.95%,1.25%,-2.61%,-1.55%,-1.99%
NS(=O)(=O)c1ccc(Nc2cc(-c3ccc(O)c(F)c3)n[nH]2)cc1,3.14%,-5.59%,-0.83%,-1.12%,-1.29%,-4.62%,-3.25%,-6.87%,-2.39%,1.44%,-3.83%,1.72%,14.8%,2.42%,27.3%,4.46%,30.5%,1.52%,20%,0.21%
COc1cc2ncn(-c3cc(OCc4ccccc4C(F)(F)F)c(C(C)=O)s3)c2cc1OC,-1.77%,5.43%,4.68%,0.85%,1.29%,4.94%,2.41%,-1.43%,0.17%,-1.14%,-3.04%,1.66%,4.89%,4.51%,5.12%,1.37%,6.24%,4.93%,4.96%,1.88%
